This experiment deals with Plasmodium falciparum. Briefly: Primary screen in NF54 nanoGlo assay, in single point, at 2uM, 72h; a lower Z score goes with more inhibition. As to conditions: timepoint 72 hour. The class given is functional, Erythrocyte.

The whole screen tested about 150,000 compounds, of which about 540 (0.36%) showed an effect of 50% or more. Only a selection was taken, and strong results are over-represented in it overall.

For the molecule `COCCN1C[C@@H](c2nc(C3CCOCC3)n[nH]2)CCC1=O`, the % Inhibition (commonly the change of the read-out against control, counted positive when it falls) is recorded as -5% and the Z score was 0.81.
Taken in the same sequence, the figures for `O=C(Cn1cnnn1)NCc1ccc2c(c1)CCC2` were -44% and 5.16.
For the molecule `Cc1ccc(NC(=O)N2CCC(C(NC(=O)c3ccccc3)C(=O)N3CCCCC3C)CC2)cc1` (centres undefined), the “% Inhibition” value is reported as 70% and the Z score was 0.76.
`CCOc1ccc(-c2noc([C@@H]3Cc4ccccc4N3C(C)=O)n2)cc1Cl`: the “% Inhibition” value was 19% and the Z score is given as -2.19.
For `O=C(NC1=NN2C(=NC(c3ccccc3)=C[C@H]2c2ccc(F)cc2)N1)c1ccccc1`, the “% Inhibition” value turned out to be -11% and the Z score is 1.69.
Taken in the same sequence, the figures for `O=C(COc1ccc(Br)cc1)Nc1ccc2c(c1)OCCCO2` were -9% and 0.79.
Taken in the same sequence, the figures for `O=S(=O)(c1ccc(F)c(Cl)c1)N1CC[C@H](Oc2ccncc2Cl)C1` were 72% and -13.57.
Taken in the same sequence, the figures for `CC(C)(C)c1cc(CN2CCC3(CC2)[C@H](O)C[C@@H]3O)n[nH]1` were -1% and 0.15.
In the case of `O=C(Cn1nnc2ccccc21)N(Cc1cccnc1)C1(C(=O)Nc2ccc3c(c2)OCO3)CCCCC1`, the “% Inhibition” value was 36% and the Z score came to -0.52.
For the molecule `Cc1ccc(C)c(NC(=O)c2c(Oc3ccc(F)cc3)nc(C)c(Cl)c2C)c1`, the “% Inhibition” value is -8% and the Z score is given as 1.01.
Taken in the same sequence, the figures for `Cc1ccc([C@H]2C(=O)N(C3CCC(C)CC3)CC(=O)N2C2CCCCCCC2)cc1` (some centres undefined) were -6% and 0.82.
As to `O=C([C@@H]1CCCN1C1CC1)N1CCC2(CC1)OCCc1ccccc12`, the “% Inhibition” value is listed as -14% and the Z score was 1.46.
With `Cc1cc(C)cc(-c2cc3nc(C)cc(N4CCC(C(=O)NCc5cccc(F)c5)CC4)n3n2)c1`, the “% Inhibition” value is recorded as 75% and the Z score was -14.36.
Taken in the same sequence, the figures for `CCOCCCNCc1ccc(F)cc1` were -10% and 1.59.
Taken in the same sequence, the figures for `c1ccc2c(C(c3c[nH]c4ccccc34)c3c[nH]c4ccccc34)c[nH]c2c1` were -27% and 3.19.
Taken in the same sequence, the figures for `COC[C@@H]1[C@H](C(=O)Nc2cc(OC)ccc2OC)CCC(=O)N1C` were -12% and 1.42.
Take `C#CCn1cnc(-c2ccccc2)c1NC(=O)CCc1ccc(C(C)C)cc1`: the “% Inhibition” value stood at -7% and the Z score was 0.8.
Taken in the same sequence, the figures for `COc1ccc(CC(=O)Nc2cc(C)n(-c3cccc(Cl)c3)n2)cc1` were 80% and -8.55.
Taken in the same sequence, the figures for `C[C@@H]1CC[C@H](CO)N1C(=O)Cc1cccc(C(F)(F)F)n1` were 3% and -0.37.
Taken in the same sequence, the figures for `Cc1nn(C)c2nc3c(c(N)c12)C(=O)C[C@@H](c1ccccc1)C3` were -14% and 1.9.
With `CC(C1CC1)n1cc(NC(=O)N2CCC(C(F)(F)F)C2(C)C)cn1` (centres undefined), the “% Inhibition” value was -10% and the Z score stood at 1.23.
Taken in the same sequence, the figures for `Cc1ccc(S(=O)(=O)N(CC(=O)N[C@@H]2C[C@H]3CC[C@@H]2C3)c2cccc(Br)c2)cc1` were -15% and 2.16.
As to `CCN1CCCCc2cc(C(=O)N[C@H]3CCS(=O)(=O)C3)sc21`, the “% Inhibition” value is -2% and the Z score is recorded as 0.2.
Taken in the same sequence, the figures for `COC(=O)Nc1nc(-c2ccccc2)c(-c2nc3ccccc3c(=O)n2-c2ccc(OC)cc2)s1` were 51% and -6.56.
In the case of `Cc1cnccc1NCCNCc1nc(C(C)C)cs1`, the “% Inhibition” value was 6% and the Z score amounted to -0.58.
Consider `COc1c[nH]c(C(=O)NC2CCN(Cc3ccccc3)CC2)cc1=O`, for which the “% Inhibition” value is 60% and the Z score is reported as -7.68.
Taken in the same sequence, the figures for `COc1ccc(-c2cc3n(n2)C[C@@](C)(C(=O)NCc2ccccc2OC)N(c2ccc(C)cc2)C3=O)cc1` were -4% and 0.55.
Taken in the same sequence, the figures for `Cc1cnc(=O)n(CC(=O)N2CCN(c3ccccc3F)CC2)c1` were -1% and 0.07.
Taken in the same sequence, the figures for `CCCNS(=O)(=O)c1ccc(C(=O)N2C[C@H]3CC[C@@H](C2)N(C)C3)cc1` were -7% and 1.2.
For `COc1ccc(-c2cn3c(n2)CCC3)cc1`, the “% Inhibition” value was determined as -5% and the Z score is recorded as 0.43.
As for `Cc1nc(O)nc(O)c1CN1CCOCC1`, the “% Inhibition” value amounted to -10% and the Z score is listed as 1.65.
For the molecule `COc1cccc(NC(=O)Cn2ccc3ccc(-c4nnc(C)o4)cc32)c1`, the “% Inhibition” value is on record as 7% and the Z score turned out to be -0.81.
Taken in the same sequence, the figures for `COc1ccc(Cl)cc1CNCCN(C)C` were -7% and 0.59.
With `Cn1cnnc1N1CCN(C(=O)NC[C@]2(C)C[C@H]2c2ccccc2)CC1`, the “% Inhibition” value is listed as -9% and the Z score is recorded as 1.79.
Taken in the same sequence, the figures for `Cc1noc(C)c1CC(=O)N1CCCCCC1` were -23% and 2.1.
Taken in the same sequence, the figures for `COc1ccc(-c2nn3c(N4CCN(CC=Cc5ccccc5)CC4)cc(C)nc3c2C)cc1OC` were 72% and -3.65.
As to `CN(C)c1nc(N)cc(-c2cccc3cccnc23)n1`, the “% Inhibition” value was determined as 57% and the Z score is recorded as -7.96.
Taken in the same sequence, the figures for `CC12CN(S(=O)(=O)c3ccccc3)C3(C(=O)O)CC1CCC23C` (centres undefined) were 6% and -0.98.
Taken in the same sequence, the figures for `Fc1ccc([C@@H]2CCN2CCn2cc(Cl)cn2)cc1` were 12% and -1.59.
Taken in the same sequence, the figures for `C[C@H](Nc1nc2nonc2n2nnnc12)c1ccccc1` were 27% and -3.54.
With `Cc1ccc[n+](CC2OCc3ccccc3CO2)c1`, the “% Inhibition” value is reported as 5% and the Z score worked out at -0.68.
Take `CCCCn1c(NC(=O)c2ccccc2Cl)c(S(=O)(=O)c2ccccc2)c2nc3ccccc3nc21`: the “% Inhibition” value is -7% and the Z score is reported as 0.7.

For the origin of these results see ChEMBL document CHEMBL4888484, “Replenishing the malaria drug discovery pipeline: Screening and hit evaluation of the MMV Hit Generation Library 1 (HGL1) against asexual blood stage Plasmodium falciparum ,using a nano luciferase reporter read-out” (2022).
